Compounds with a hit are over-represented: about 1.6% of the library has one in this group of screens.
NPSR antag = antagonists of human neuropeptide S receptor cAMP signaling | Potency, µM (doses to about 38.3 µM), inactives show at the top dose activity change, negative = inhibition, usual class: inhibitors | 1% of 220,000 active | CHO-NPSR cells, cAMP TR-FRET, antagonist mode; further: potency means the concentration at half of the fitted maximal effect; on the % scale 0 is the no-effect control and ±100 the full control effect; nearly all actives have a fitted effect of over 50% in size
Target sequence (Q6W5P4 whole entry, looked up): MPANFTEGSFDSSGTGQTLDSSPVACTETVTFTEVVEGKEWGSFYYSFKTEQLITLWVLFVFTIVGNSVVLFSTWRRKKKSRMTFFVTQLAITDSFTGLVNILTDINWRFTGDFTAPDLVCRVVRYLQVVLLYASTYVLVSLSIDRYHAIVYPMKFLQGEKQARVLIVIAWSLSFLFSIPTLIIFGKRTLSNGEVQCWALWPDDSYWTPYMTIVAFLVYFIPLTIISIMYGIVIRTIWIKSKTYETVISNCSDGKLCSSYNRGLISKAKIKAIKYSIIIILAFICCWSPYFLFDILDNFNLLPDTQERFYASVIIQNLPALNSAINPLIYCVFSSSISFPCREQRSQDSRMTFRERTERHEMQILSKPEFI
HTT ATP protect = cytoprotection in Huntington HTT-Q103 PC12 cell model. PC12 HTT-Q103 induced, cytoprotection, ATP luminescence, 40 h. Potency, µM (titrated, usually from 56.4 µM), for the others: cytoprotection (ATP increase), actives largely listed as activators. 0.14% of 230,000 active; further: potency means the concentration at half of the fitted maximal effect; % of control where 0% means no effect; nearly all actives have a fitted effect of over 45% in size
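PC12 cells with ecdysone-inducible HTT exon 1 Q103-GFP, induced with 100 nM tebufenozide and co-treated with library compounds in a dose series (1536-well, 1500 cells/well). Cytoprotection read as ATP content by ATPlite luminescence.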
IMPase cell inh = cell-permeable inhibitors of inositol monophosphatase (IMPase); 120,000 tested, under 10 active; P97697; inhibition (IP1 accumulation), % at 46.1 µM; CHO-M1 cells, IP1 accumulation, HTRF TR-FRET ratio; AID 901; active means well fitted curve in the direction sought with a large enough effect in the signal ratio, not every such curve was filed as active; inconclusive means small, poorly fitted or top-dose-only effect, or a change in a side signal; inactive means no such curve, though single readings can be large or run the other way; the % refers to the signal ratio;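 further: cells stimulated with carbachol in lithium chloride buffer; plate controls were DMSO basal wells for no effect and reference inhibitor wells for full effect; higher means more IMPase inhibition seen as more IP1 and lower FRET ratio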
Target sequence (P97697 whole entry, looked up): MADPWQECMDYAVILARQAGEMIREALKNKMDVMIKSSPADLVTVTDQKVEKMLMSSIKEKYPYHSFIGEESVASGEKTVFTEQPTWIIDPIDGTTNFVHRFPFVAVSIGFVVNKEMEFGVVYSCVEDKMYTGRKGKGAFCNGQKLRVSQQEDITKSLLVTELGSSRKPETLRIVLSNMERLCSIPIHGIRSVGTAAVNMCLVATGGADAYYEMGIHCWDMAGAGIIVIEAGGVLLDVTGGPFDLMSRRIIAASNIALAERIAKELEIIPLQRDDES
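Elevated IP1 in lysates lowers TR-FRET signal (665/620 ratio and 620 channel reported). Cells were CHO-M1, given carbachol (50 uM as added) plus 50mM LiCl, pH 7.4, 30 min, 37C; compounds titrated up to 46 uM; AC50 by Hill equation.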
IMPase Li inh = membrane-permeable IMPase blocker, potentiated with lithium. CHO-M1 cells, IP1 TR-FRET (IP-One), carbachol + lithium. Potency, µM (doses to about 59.4 µM), for the others: at the top dose activity, negative = IMPase inhibition, actives largely listed as inhibitors. 0.35% of 210,000 active;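 further: IP1 builds up when IMPase is blocked and the TR-FRET signal falls; potency means the concentration at half of the fitted maximal effect; plate controls were basal vehicle for no effect and high inhibitor control for full effect; nearly all actives have a fitted effect of over 50% in size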
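Test compounds were applied to CHO-M1 cells previously cultured for 16–30 h at 2000 per well. A small lithium amount accompanied them; after 30 min at 37C, IP1 was quantified by TR-FRET.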
HTT aggregate = reduces HttQ103-GFP aggregates in PC12 cells; PC12 HttQ103-GFP aggregates, Acumen cytometry, 40 h; Potency, µM (titrated, usually from 46.1 µM), for inactives: at the top dose activity change, negative = inhibition, hits mostly inhibitors; 1.1% of 220,000 active; AID 1688; further: potency means the concentration at half of the fitted maximal effect; on the % scale 0 is the no-effect control and ±100 the full control effect; nearly all actives have a fitted effect of over 60% in size
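Quantitative HTS on tebufenozide-induced (100 nM) PC12 cells stably expressing polyQ103 Huntingtin exon 1–GFP. Reduction of bright GFP aggregates, detected by laser scanning cytometry after lysis, identified actives across the titration.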
LMNA splice mod = modulators of lamin A splicing. HeLa LMNA splicing GFP/RFP minigene ratio, 48 h. Potency, µM (highest dose often 46.1 µM), for the others: at the top dose ratio change, negative = inhibition, most hits filed as inhibitors. 0.01% of 200,000 active; active means well fitted inhibition curve with a large enough effect in the signal ratio, with a control signal flat, not every such curve was filed as active; inconclusive means small, poorly fitted or top-dose-only effect, or effect the other way, or a change in a side signal; the % refers to the signal ratio; further: potency means the concentration at half of the fitted maximal effect; on the % scale 0 is the no-effect control and ±100 the full control effect
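S3 HeLa cells stably expressing lamin A-EGFP splicing minigene plus DsRed2, 600 cells/well, 48 h compound exposure at 37C. Laser-scanning cytometry; analysed as GFP (500-530 nm)/RFP (575-640 nm) total intensity ratio; 0.5% DMSO vehicle.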
Numbers without * were called inactive; ? = inconclusive; . = no result shown; ! = not confirmed by another sample; [ ] = another dose, or the depositor's remark. Unless noted, the call rests on the fitted dose curve; in most records, active means well fitted curve in the direction sought with a large enough effect; inconclusive means small, poorly fitted or top-dose-only effect, or another doubt; inactive means no such curve, though single readings can be large; an effect the other way counts as inactive or inconclusive.

SMILES	NPSR antag	HTT ATP protect	IMPase cell inh	IMPase Li inh	HTT aggregate	LMNA splice mod
O=C(NC1C/C(=N/O)c2cc3c(cc21)OCO3)C(F)(F)F (stereo not given)	7.6%	3.98µM*	.	-4.5%	?	.
Nc1nc(Nc2ccccc2)nc2c1ncn2[C@@H]1O[C@@H](CO)[C@H](O)[C@@H]1O	.	-10.1%[1.9 µM]	1.8	.	.	.
Cc1[nH]c2ccccc2c1/C=N/Nc1ccccc1[N+](=O)[O-]	10µM*	0.8%[10 µM]	.	17.5%	11.8%	.
COc1cc(OC)c(-c2c3cc(O)c(=O)cc-3oc3cc(O)c(O)cc23)cc1OC	-25.1%	4.7%[10 µM]	17.9	5.0%	3.98µM*	?
COc1cc(NCCCCCCCN)c2ncccc2c1	17.9%[46.1 µM]	-90.6%[10 µM]	13.3	20.2%	1.78µM*	?
CCN(CC)S(=O)(=O)c1ccc(NC(=O)c2ccc(Sc3nncn3C)c([N+](=O)[O-])c2)cc1	10.8%	-1.4%[1.9 µM]	1.6	5.0%	27.5%	-8.3%
Cc1ccc2[nH]c(=O)c(CN(Cc3nnnn3Cc3ccccc3)C3CCCC3)cc2c1	-4.3%[46.1 µM]	-55.3%[10 µM]	-3.3	26.9%[38.3 µM]	0.891µM*	0.6%
O=C1C2C3C=CC(C3)C2C(=O)N1/N=C/c1ccc(-c2ccccc2[N+](=O)[O-])o1 (stereo not given)	-9.1%	-46.2%[0.074 µM]	.	10.8%	2.1%	?
COc1cc2c(cc1OC)-c1c(oc3cc(O)cc(O)c3c1=O)CO2	.	-72.8%	.	12.3%	.	.
COCCCNC1=C(Cl)C(=O)c2ccccc2C1=O	?	-17.2%[10 µM]	.	.	2.3%[9.22 µM]	.
CCn1cc(C(=O)O)c(=O)c2cc(F)c(N3CCN(S(=O)(=O)c4ccc(NC(=O)OC)cc4)CC3)cc21	-2.2%	-11.1%[10 µM]	?	-7.0%	31.6µM*	?
O=C1c2cc(Br)ccc2O[C@@H](c2ccc3c(c2)OCO3)[C@@H]1O	.	-32.8%	.	10.2%	.	.
CCOC(=O)c1cccc(-n2c(-c3ccc(OC)cc3)nc3nc4ccccc4nc32)c1	-53.8%	20.3%[10 µM]	-8.4	19.2%	0.3%	-7.5%
Cc1cccc(Cn2cc(SCC(=O)Nc3nccs3)c3ccccc32)c1	?	13.4%[10 µM]	-0.2	58.2%[38.3 µM]	2.7%	-4.0%
CCOC(=O)CCCSc1nnc(CCCCCN2C(=O)c3cccc4cccc(c34)C2=O)o1	-28.1%[46.1 µM]	2.51µM*	-0.8	24.8%	?	0.7%
COc1ccc(C(=O)/C(=C\c2ccco2)N2C=CC=CC2=C(C#N)C#N)cc1	-26.2%[46.1 µM]	?	16.3	26.0%[38.3 µM]	6.31µM*	?
O=C(CN1CCCCC1)N1CCCc2c1c(=O)oc1ccc(OCc3ccccc3)cc21	-8.6%	3.16µM*	-19.5	17.4%	?	4.0%
Cc1cccc(NC(=S)N(CCCN2CCOCC2)Cc2cn(C)c3ccccc23)c1	-4.6%	-39.2%[10 µM]	4.0	6.2%	8.91µM*	?
N#CCc1ccccc1[N+](=O)[O-]	.	17.3%	.	12.7%	.	.
Cc1ccc(Cn2cc(SCC(=O)Nc3nccs3)c3ccccc32)cc1	10µM*	-37.2%[10 µM]	15.2	37.2%[38.3 µM]	8.5%	-4.6%
CSc1ccc2c(c1)N(CCC1CCCCN1C)c1ccccc1S2 (stereo not given)	12.6µM*	?	.	29.4%	?	?
Cc1ccc2oc3c(c(=O)c2c1)C(c1cccc(O)c1)N(c1ccccn1)C3=O (stereo not given)	10µM*	-4.2%	2.8	51.5%[38.3 µM]	-3.4%	?
O=c1c2ccccc2oc2ccccc12	.	-79.4%	.	-1.7%	.	.
COc1ccc(NC(=O)CSc2nc3ccccc3nc2N2CCC(C)CC2)cc1	.	.	15.9	.	.	.
COc1ccc(-c2nc3ccccc3n2Cc2ccccc2)cc1	?	-23.8%[10 µM]	?	12.3%[38.3 µM]	?	-0.3%
SMILES	NPSR antag	HTT ATP protect	IMPase cell inh	IMPase Li inh	HTT aggregate	LMNA splice mod
CC1=NNC(=O)/C1=C\c1cn(-c2ccccc2)nc1-c1ccccc1	12.6µM*	-53.7%[1.9 µM]	.	34.7%	-33.6%[9.22 µM]	.
COc1ccc(-c2n(Cc3ccccc3)c3ccccc3[n+]2Cc2ccccc2)cc1	10µM*	.	.	26.5%	.	.
COc1ccc(C(=O)c2oc3ccc(OC)cc3c2N)cc1	-7.3%	19.0%[10 µM]	-13.8	4.5%	19.0%	?
N#Cc1c(N)nc(SCC(=O)NC2CCCCC2)c(C#N)c1-c1ccc(Cl)cc1	?	-19.1%	-4.9	15.8µM*	10.4%[9.22 µM]	-0.5%
CCCCCCCCCCCCCCCCOCCOCCOCCOCCOCCOCCOCCOCCOCCOCCOCCOCCOCCOCCOCCOCCOCCOCCOCCOCCO	.	-98.0%	.	.	?	.
CCOc1ccccc1C(=O)N1c2ccccc2Sc2ccccc21	-10.8%[46.1 µM]	?	5.3	21.2%[38.3 µM]	15.8µM*	7.6%
O=C1C2C3C=CC(C3)C2C(=O)N1/N=C/c1cc(Br)cc([N+](=O)[O-])c1O (stereo not given)	-6.7%[46.1 µM]	-3.8%[10 µM]	-0.7	-3.9%[38.3 µM]	12.6µM*	?
CCOc1ccc(S(=O)(=O)n2cnc3cc(C)c(C)cc32)cc1	-0.5%[46.1 µM]	1.5%[10 µM]	1.3	13.1%	11.2µM*	?
COc1ccc(C2=CC(=O)N(Nc3ccccc3)C2=O)cc1	-9.6%	-17.6%[10 µM]	.	19.7%	-32.1%	?
CCn1c2c(c3cc(Br)ccc31)CCC/C2=N\O	22.1%[46.1 µM]	-22.5%	?	11.2µM*	-14.9%	?
CCC(=O)Nc1ccc(-c2csc(C)n2)cc1	6.8%	.	.	3.7%	-6.0%	3.4%
O=C(O)c1cc(O)c2c(c1)[C@H]([C@H]1c3cc(C(=O)O)cc(O)c3C(=O)c3c(O[C@@H]4OC(CO)C(O)C(O)C4O)cccc31)c1cccc(O[C@@H]3OC(CO)C(O)C(O)C3O)c1C2=O (stereo not given in full)	.	-75.9%	.	4.1%	9.4%	?
O=c1c(O)c(-c2ccccc2)oc2ccccc12	.	.	.	-11.1%	.	?
O=C(Nc1nc(-c2cccs2)cs1)c1cccc(S(=O)(=O)N2CCCCCC2)c1	10µM*	-6.3%[10 µM]	8.1	23.8%[38.3 µM]	?	?
O=S(=O)(Nc1ncccn1)c1ccc(NS(=O)(=O)c2cc(Cl)ccc2Cl)cc1	3.0%	-33.1%	.	5.9%	-16.7%	.
CC(=O)Nc1ccc(-c2cc(-c3ccccc3)nc(-c3ccccc3)n2)cc1	?	21.8%[10 µM]	.	8.91µM*	-22.2%	-13.4%
CCNc1ncc2nc(-c3cc(F)cc(F)c3)c(=O)n(CCC#N)c2n1	.	-8.7%	.	-22.4%	.	9.1%
O=[N+]([O-])c1c(NCCCO)cc(Sc2nc3ccccc3s2)c2nonc12	?	-132.2%	2.6	25.8%[38.3 µM]	6.31µM*	?
CCN(CC)CCCC(C)Nc1c2ccc(Cl)cc2nc2ccc(OC)cc12 (stereo not given)	10µM*	-336.6%	.	38.0%	.	?
